Where “and” joins values, the source holds several entries; their conditions need not be identical. Identical values can stand only once. Compounds without any hit were thinned out: in the full panel of roughly 79,000, 15% have a hit. Some structures have more than one record in an assay (separate samples or runs), and their calls can disagree. Calls of active or inactive are those of the source. No stated cut-off is given here; in the data, active means growth inhibition above about 70%; inactive means the rest.
Columns and labels:
[1] = NCI Yeast Anticancer Drug Screen. Data for the rad50 strain (AID 155);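 further: 0% = growth of vehicle-only cultures of the same strain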; conditions: S. cerevisiae rad50 strain growth inhibition, stronger effect = higher value
Method in brief: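 Growth of the mutant yeast was measured after compound exposure and referenced to vehicle-treated cultures.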

[2] = NCI Yeast Anticancer Drug Screen. Data for the mec2-1 strain (AID 157); conditions: S. cerevisiae mec2-1 strain, stronger effect = higher value
Method in brief: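 Cells of the genetically defined mec2-1 yeast strain are incubated with test compound. Inhibition of growth is calculated against vehicle-treated controls.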

[3] = NCI Yeast Anticancer Drug Screen. Data for the sgs1 mgt1 strain (AID 161);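 further: 0% = growth of cultures given vehicle only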; conditions: S. cerevisiae sgs1 mgt1 strain, stronger effect = higher value
Method in brief: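 Inhibition of yeast growth, normalised to vehicle-treated controls, is reported for a strain bearing genetic alterations in DNA damage repair.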

[4] = NCI Yeast Anticancer Drug Screen. Data for the cln2 rad14 strain (AID 165);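 further: 0% = growth equal to vehicle treated cultures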; conditions: S. cerevisiae cln2 rad14 strain, stronger effect = higher value
Method in brief: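 The screen exposed genetically defined yeast (cln2 rad14) to test compounds and scored growth inhibition relative to vehicle-treated controls.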

[5] = NCI Yeast Anticancer Drug Screen. Data for the bub3 strain (AID 167); conditions: S. cerevisiae bub3 mutant strain, stronger effect = higher value
Method in brief: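 Whole-cell yeast assay. The mutant strain was incubated with compounds, and growth inhibition was determined by comparison with vehicle-treated cells.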

[6] = NCI Yeast Anticancer Drug Screen. Data for the mlh1 rad18 strain (AID 175); conditions: S. cerevisiae mlh1 rad18 strain growth inhibition, stronger effect = higher value
Method in brief: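 Compound-treated yeast growth, normalised to vehicle controls. Strain bears defined DNA repair mutations.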

[7] = at 5.0 µM (retest, dose inferred, filed as 0.5)
[8] = at 50.0 µM (retest, dose inferred, filed as 5.0)

Row | Compound | growth inhibition [1, 7] | growth inhibition [1, 8] | growth inhibition ([1]; at 50.0 µM) | growth inhibition [2, 7] | growth inhibition [2, 8] | growth inhibition ([2]; at 50.0 µM) | growth inhibition [3, 7] | growth inhibition [3, 8] | growth inhibition ([3]; at 50.0 µM) | growth inhibition [4, 7] | growth inhibition [4, 8] | growth inhibition ([4]; at 50.0 µM) | growth inhibition [5, 7] | growth inhibition [5, 8] | growth inhibition ([5]; at 50.0 µM) | growth inhibition [6, 7] | growth inhibition [6, 8] | growth inhibition ([6]; at 50.0 µM)
1 | c1ccc([CH2][Pb]([c]2ccccc2)([c]2ccccc2)[c]2ccccc2)cc1 | 96% (active) | 96% (active) | 97.2% (active) | 97% (active) | 99% (active) | 99.2% (active) | 97% (active) | 98% (active) | 98.7% (active) | 95% (active) | 95% (active) | 98.5% (active) | 98% (active) | 97% (active) | 99% (active) | 97% (active) | 97% (active) | 99.2% (active)
2 | CC[N+](C)(CC)CCNC(=O)C(O)(c1ccccc1)c1ccccc1 | -8% (inactive) | 40% (inactive) | 92.7% (active) | -13% (inactive) | 52% (inactive) | 95.5% (active) | -6% (inactive) | 36% (inactive) | 96.5% (active) | -2% (inactive) | 35% (inactive) | 93.2% (active) | -5% (inactive) | 23% (inactive) | 95.1% (active) | -1% (inactive) | 40% (inactive) | 94.4% (active)
3 | CN1CSC(=S)N(C)C1 | 21% (inactive) | 95% (active) | 97.3% (active) | 19% (inactive) | 99% (active) | 99.5% (active) | 17% (inactive) | 97% (active) | 95.9% (active) | 13% (inactive) | 98% (active) | 94.3% (active) | 4% (inactive) | 96% (active) | 99.5% (active) | 4% (inactive) | 96% (active) | 95.7% (active)
4 | CCCNC(=O)Nc1ccc2c(c1)Cc1cc(N(CCCl)CCCl)ccc1-2 | 2% (inactive) | 32% (inactive) | 39.1% (inactive) | 0% (inactive) | 16% (inactive) | 23.1% (inactive) | -4% (inactive) | 73% (active) | 37.3% (inactive) | 3% (inactive) | -1% (inactive) | 24.9% (inactive) | 6% (inactive) | 86% (active) | 76.5% (active) | 3% (inactive) | 52% (inactive) | 31.2% (inactive)
5 | COC(=O)C1=C(C)N2CCSC2(C)C(C(=O)OC)C1c1cccc(Cl)c1 (stereo unspecified) | -21% (inactive) | 85% (active) | 80.3% (active) | 4% (inactive) | 77% (active) | 79.5% (active) | 0% (inactive) | 84% (active) | 82.3% (active) | 17% (inactive) | 66% (inactive) | 69.1% (inactive) | 13% (inactive) | 89% (active) | 81.5% (active) | 6% (inactive) | 90% (active) | 73.2% (active)
6 | C[CH2][Sn]([CH2]C)([CH2]C)[O]C(=O)CO | 9% (inactive) | 98% (active) | 82.2% (active) | 10% (inactive) | 99% (active) | 87% (active) | 17% (inactive) | 98% (active) | 86.6% (active) | -11% (inactive) | 93% (active) | 55.4% (inactive) | 7% (inactive) | 98% (active) | 86.8% (active) | 12% (inactive) | 98% (active) | 84.9% (active)
7 | CC(=O)C1CCC2C3CCC4CC([N+]5(C)CCCCC5)CCC4(C)C3CCC12C (stereo unspecified) | 2% (inactive) | 29% (inactive) | 82.3% (active) | 17% (inactive) | 71% (active) | 79.9% (active) | 10% (inactive) | 87% (active) | 97.5% (active) | 8% (inactive) | 31% (inactive) | 81.1% (active) | 8% (inactive) | 64% (inactive) | 86.5% (active) | 18% (inactive) | 65% (inactive) | 92% (active)
8 | CCOP(=O)(CP(=O)(OCC)OCC)OCC.[Cl][Sn]([Cl])([c]1ccccc1)[c]1ccccc1 | 11% (inactive) | 99% (active) | 98.8% (active) | -4% (inactive) | 99% (active) | 98.9% (active) | 7% (inactive) | 97% (active) | 99.1% (active) | 7% (inactive) | 96% (active) | 98.1% (active) | 19% (inactive) | 98% (active) | 97.8% (active) | 1% (inactive) | 98% (active) | 99% (active)
9 | c1ccc(C[As+](c2ccccc2)(c2ccccc2)c2ccccc2)cc1 | 24% (inactive) | 92% (active) | 97.3% (active) | 4% (inactive) | 94% (active) | 97.7% (active) | 1% (inactive) | 89% (active) | 98.8% (active) | 1% (inactive) | 75% (active) | 94.7% (active) | 4% (inactive) | 96% (active) | 93% (active) | 11% (inactive) | 89% (active) | 97.7% (active)
10 | COC1(OC)C(Cl)=C(Cl)C(Cl)=C1Cl | 9% (inactive) | 95% (active) | 46.4% (inactive) | -2% (inactive) | 84% (active) | 46.5% (inactive) | -1% (inactive) | 91% (active) | 75.2% (active) | 0% (inactive) | 42% (inactive) | -9.85% (inactive) | 2% (inactive) | 89% (active) | 58.8% (inactive) | 4% (inactive) | 76% (active) | 78.8% (active)
11 | CN(C)CC(Cl)CCl (stereo unspecified) | 19% (inactive) | 86% (active) | 88.9% (active) | -1% (inactive) | 71% (active) | 80.2% (active) | 14% (inactive) | 75% (active) | 43.5% (inactive) | -4% (inactive) | 64% (inactive) | 55.9% (inactive) | -8% (inactive) | 8% (inactive) | 9.25% (inactive) | 15% (inactive) | 82% (active) | 49.5% (inactive)
12 | C[CH2][Sn]([Cl])([Cl])[CH2]C | 20% (inactive) and 26% (inactive) | 58% (inactive) and 79% (active) | 70.3% (active) and 68.2% (inactive) | 10% (inactive) and 16% (inactive) | 75% (active) and 85% (active) | 53.3% (inactive) and 77.2% (active) | 12% (inactive) and 21% (inactive) | 50% (inactive) and 68% (inactive) | 55.9% (inactive) and 44.2% (inactive) | 2% (inactive) and 31% (inactive) | 42% (inactive) and 35% (inactive) | 53.9% (inactive) and 48.2% (inactive) | 17% (inactive) and 11% (inactive) | 69% (inactive) and 58% (inactive) | 48.5% (inactive) and 41.8% (inactive) | 19% (inactive) and 30% (inactive) | 45% (inactive) and 81% (active) | 33.9% (inactive) and 23.1% (inactive)
13 | [Cl][Hg][Cl].c1ccc(CSc2ccccc2)cc1 | 99% (active) | 99% (active) | 99% (active) | 100% (active) | 100% (active) | 99.7% (active) | 100% (active) | 99% (active) | 99.3% (active) | 99% (active) | 99% (active) | 99.4% (active) | 99% (active) | 99% (active) | 99.2% (active) | 99% (active) | 99% (active) | 99.5% (active)
14 | CC(C)COP(=O)(OCC(C)C)C(=O)Nc1ccc(Cl)cc1 | -1% (inactive) | 80% (active) | 57.1% (inactive) | -19% (inactive) | 44% (inactive) | 15.2% (inactive) | 11% (inactive) | 89% (active) | 24.9% (inactive) | 9% (inactive) | 49% (inactive) | 22.6% (inactive) | -2% (inactive) | 58% (inactive) | 25.1% (inactive) | 2% (inactive) | 79% (active) | 33.6% (inactive)
15 | CCC(C)(C)c1ccc(O)cc1 | -1% (inactive) | 16% (inactive) | -19.3% (inactive) and 59.8% (inactive) | -3% (inactive) | 0% (inactive) | -17.4% (inactive) and 40.9% (inactive) | -10% (inactive) | 5% (inactive) | -10.9% (inactive) and 63% (inactive) | 1% (inactive) | -4% (inactive) | -15.2% (inactive) and -13.6% (inactive) | 2% (inactive) | 7% (inactive) | -28.6% (inactive) and 38.3% (inactive) | -2% (inactive) | 11% (inactive) | -17.7% (inactive) and 64.5% (inactive)
16 | [Cl][Pt+2][Cl].[NH-]C(c1ccccc1)C([NH-])c1ccccc1 (stereo unspecified) | -11% (inactive) | 10% (inactive) | -22.9% (inactive) and 11% (inactive) | 2% (inactive) | -8% (inactive) | -21.4% (inactive) and 0.25% (inactive) | -10% (inactive) | 9% (inactive) | 19% (inactive) and 2.15% (inactive) | -23% (inactive) | -10% (inactive) | 18.6% (inactive) and 21.9% (inactive) | -9% (inactive) | 4% (inactive) | -2.7% (inactive) and -2.2% (inactive) | -6% (inactive) | 2% (inactive) | -17.6% (inactive) and 29.3% (inactive)
17 | CC(=O)Nc1ccc(/C=N/N=C(/N)N[N+](=O)[O-])cc1 | -7% (inactive) | -1% (inactive) | 61.5% (inactive) | -7% (inactive) | -2% (inactive) | 63.8% (inactive) | -5% (inactive) | -1% (inactive) | 52.9% (inactive) | -1% (inactive) | 1% (inactive) | 83.8% (active) | -2% (inactive) | -6% (inactive) | 71.5% (active) | 1% (inactive) | -9% (inactive) | 81.3% (active)

Reference: PubChem BioAssay (NCI)
